# Measurements taken from PubChem BioAssay AID1851 (National Center for Advancing Translational Sciences (NCATS), 2009).
# Where “and” joins values, the source holds several entries; their conditions need not be identical. Equal entries are not always repeated. In all, about 16,000 compounds went through this assay and about 2,600 (16%) were called active. Not shown: some 20% with an inconclusive outcome. The call rests on the fitted dose curve; in most records, active means well fitted curve in the direction sought with a large enough effect; inconclusive means small, poorly fitted or top-dose-only effect, or effect the other way; inactive means no such curve, though single readings can be large or run the other way. The list is a sample of the results.
# Molecular target: Cytochrome P450 2D6 (Homo sapiens) (UniProt P10635)
# Experiment: Cytochrome panel assay with activity outcomes
# Settings: recombinant CYP, pro-luciferin dealkylation, luminescence, p450-cyp2d6; series mostly up to 57.1 µM; activity, negative = inhibition: at the top concentration
# On the % scale 0 is the no-effect control and ±100 the full control effect.
# Chain of Cytochrome P450 2D6 (Homo sapiens) (P10635 whole entry, looked up): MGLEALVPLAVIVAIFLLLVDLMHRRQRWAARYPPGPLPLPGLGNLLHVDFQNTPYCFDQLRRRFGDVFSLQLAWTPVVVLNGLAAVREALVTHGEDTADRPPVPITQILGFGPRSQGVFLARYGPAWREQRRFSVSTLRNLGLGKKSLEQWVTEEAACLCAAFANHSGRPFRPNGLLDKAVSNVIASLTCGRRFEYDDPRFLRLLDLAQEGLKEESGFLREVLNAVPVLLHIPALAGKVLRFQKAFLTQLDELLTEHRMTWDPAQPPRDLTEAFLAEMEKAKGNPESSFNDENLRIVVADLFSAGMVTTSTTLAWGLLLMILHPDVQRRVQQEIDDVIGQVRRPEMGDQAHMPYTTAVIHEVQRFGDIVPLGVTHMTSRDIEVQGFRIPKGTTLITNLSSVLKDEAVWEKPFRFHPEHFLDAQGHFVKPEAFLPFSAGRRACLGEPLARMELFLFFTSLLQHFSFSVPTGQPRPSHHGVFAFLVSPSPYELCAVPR
Compound,"activity, negative = inhibition",AC50
CCN(CCCc1ccccc1)CCCc1ccccc1,–,1 µM (active)
CN(C)c1ccnc(-c2ccccc2C(F)(F)F)n1,12.2% (inactive),–
CCC(=O)Nc1c2c(nc3c1CCC3)CCCC2,-7.06% (inactive),–
CN1CCC(=C2c3ccccc3Sc3ccccc32)CC1,–,3.98 µM (active)
Cc1cccc(NC(=S)NNC(=O)CCn2cc(C)cn2)c1,-3.85% (inactive),–
COc1ccc(-c2nnn(CC(=O)N(CC(=O)NCCC(C)C)Cc3cccs3)n2)cc1OC,–,11.2 µM (active)
O=C(c1cccc(F)c1)N1CCC[C@@]2(CCN(c3ccncc3)C2)C1,-2.32% (inactive),–
Cc1[nH]c(=O)c(C(=O)/C=C/c2ccccc2F)c2c1CCCC2,-24.7% (inactive),–
CCC(=O)Nc1ccc(C(=O)CSc2nnc(-c3ccc(O)cc3)n2CC2CCCO2)cc1OC (stereo not given),2.81% (inactive),–
CC(=O)NS(=O)(=O)c1ccc(NC(=O)NC2CCCCC2)cc1,-8.87% (inactive),–
OCCNc1nc(NCCC2=CCCCC2)nc(N2CCOCC2)n1,–,7.08 µM (active)
O=S(=O)(CC(O)COc1ccccc1Cl)c1ccccc1 (stereo not given),-16.4% (inactive),–
CC(C)Sc1cc(N2CCOCC2)nc(-c2ccc(Cl)cc2)n1,10.4% (inactive),–
O=c1c(-c2ccccc2)nc2cncnc2n1Cc1ccccc1Cl,-6.57% (inactive),–
CCn1c(SCC(=O)c2ccc(OC)cc2)nnc1C1CC1,–,14.1 µM (active)
COCCNc1ncncc1-c1c(C)noc1C,4.62% (inactive),–
Cc1ccc(C)c(N2CCN(C(=O)c3ccc4nc(-c5ccco5)c(-c5ccco5)nc4c3)CC2)c1,–,3.16 µM (active)
COc1ccc(-n2c3c(c(=O)[nH]c2=O)C(C(F)(F)F)(C(F)(F)F)N=C(CC(C)C)N3)cc1,12.1% (inactive),–
Cc1ccccc1-c1nccc(-n2ccnc2)n1,–,10 µM (active)
CN(C)c1ccc(/C=C2\SC(=S)N(Nc3ncc(C(F)(F)F)cc3Cl)C2=O)cc1,1.29% (inactive),–
O=C(c1ccccc1)c1cc(F)c(N2CCOCC2)cc1Cl,-19.5% (inactive),–
Clc1cccc(Cl)c1CSc1nnc(/C=C/c2ccccc2)o1,–,28.2 µM (active)
CC(C)(C)NC[C@@H](O)c1ccc(O)c(CO)n1,-1.17% [at 11.4 µM] (inactive),–
O=C(O)CNC(=O)[C@@H](CS)Cc1ccccc1,-0.986% [at 25.6 µM] (inactive),–

Compound,"activity, negative = inhibition",AC50
CCn1c(CC(C)C)n[nH]c1=S,-7.94% (inactive),–
Cn1cccc1C(=O)N1CCC2(CC1)CCN(c1ccc(-c3ccccc3)cc1)CC2,-0.937% (inactive),–
C(/C=C/c1ccco1)=N/N1CCN(c2ccccc2)CC1,-7.09% (inactive),–
N[C@@H](Cc1cc(-c2ccc(Cl)cc2Cl)cc(CP(=O)(O)O)c1O)C(=O)O,-17.1% (inactive),–
COc1cccc(/C=N/Nc2nc(N3CCCC3)nc(N3CCCC3)n2)c1O,13.7% (inactive),–
CS(=O)(=O)N1CCC2(CC1)CN(Cc1cc(C(F)(F)F)cc(C(F)(F)F)c1)C2,–,0.398 µM (active)
CNC(=O)[C@H](C)[C@@H]1C[C@@]1(C)[C@@H](NC(=O)OCc1ccccc1)c1ccccc1,–,3.16 µM (active)
Cc1cccc([C@@H]2CN(C)CCc3c2cc(O)c(O)c3Cl)c1,-0.0741% (inactive),–
Oc1ccc2oc3c(c2c1)CCCC3,-4.04% (inactive),–
c1ccc(SCCc2ccncc2)cc1,–,2.82 µM (active) and 1.26 µM (active)
CCNC(=S)NNC(=O)c1cccc(Br)c1,1.21% (inactive),–
COc1ccccc1CNc1ncnc2ccc(-c3cccnc3)cc12,–,5.01 µM (active)
Cc1c(-c2ccccc2)oc2c(C(=O)OCCN3CCCCC3)cccc2c1=O,–,7.94 µM (active)
C(=N/Nc1nnc2c(n1)[nH]c1ccccc12)/c1cccnc1,-5% [at 11.4 µM] (inactive),–
CN(C)/C(CN1CCOCC1)=C1\N=C(c2ccccc2)OC1=O,5.8% (inactive),–
O=C(Nc1ccc(S(=O)(=O)N2CCCC2)cc1)c1ccc(CN2CCOCC2)cc1,–,5.01 µM (active)
O=C1O[C@@H]([C@H](O)[C@H](O)[C@H](O)CO)[C@@H](O)[C@@H]1O,7.22% [at 11.4 µM] (inactive),–
COc1ccc(-c2ccc3c(n2)CCCN3C[C@H](O)CN2CCCc3nc(-c4ccc(Br)cc4)ccc32)cc1,-3.82% [at 11.4 µM] (inactive) and -13% [at 11.4 µM] (inactive),–
CCCS(=O)(=O)N1CCCC(C(=O)NCCCN2CCN(c3cccc(Cl)c3)CC2)C1 (stereo not given),–,5.62 µM (active)
COCCn1c(=O)c(-c2ccc(Cl)cc2)nc2cnc(Nc3ccccc3)nc21,-2.28% (inactive),–
CCc1ccc2c(-c3cccc(Cl)c3)nc(=O)n(CC)c2n1,-15% (inactive),–
Cc1cc(C)c(S(=O)(=O)N2CCCCC2)c(C)c1N(C)S(=O)(=O)c1ccccc1,-13.5% (inactive),–
O=C(Nc1nnc(SCc2c(Cl)cccc2Cl)s1)C1CCCO1 (stereo not given),-22.2% (inactive),–

Compound,"activity, negative = inhibition",AC50
CCNc1ncc2nc(-c3cc(F)cc(F)c3)c(=O)n(CCC#N)c2n1,–,0.0631 µM (active)
O=c1c(-c2ccc(F)c(F)c2)nc2cncnc2n1-c1ccccc1,-7.35% (inactive),–
CSc1nc(C)c2c(n1)N(c1ccc(C(F)(F)F)cc1)CC2,7.98% (inactive),–
CCCn1c2c(c(O)c(C(=O)NCc3ccccc3)c1=O)CCCC2,–,10 µM (active)
CN(C)c1ncc2nc(-c3cccs3)c(=O)n(C[C@H]3CCCO3)c2n1,14.3% (inactive),–
O=C1[C@H]2[C@H]3[C@H](O)[C@H](O)C/C(=N/OC[C@@H](O)COCc4ccco4)[C@H]3CC[C@@H]2C(=O)N1Cc1ccc2c(c1)OCO2,3.67% [at 11.4 µM] (inactive),–
COc1ccc(-c2nn(-c3ccccc3)cc2/C=N/NC(=O)c2ccc3c(c2)OCO3)cc1,-26.4% (inactive),–
N#C/C(=C\c1cc(Cl)cc(Cl)c1O)C(=O)NC1CCCCC1,-19.5% (inactive),–
COc1ccc(NCc2nnc(SCc3ccccc3)n2-c2ccc(OC)cc2)cc1,-28.7% (inactive),–
Cc1nc2c(C#N)c(C)[nH]n2c(=O)c1Cc1ccccc1,-0.766% (inactive),–
N#C/C(=C\Nc1ccccn1)C(=O)c1ccco1,-1.48% [at 11.4 µM] (inactive),–
CCCOC(=O)c1c(-c2ccccc2)nc(CC)c(C(=O)SCC)c1CCC,-2.88% (inactive),–
CN1CCCC[C@@H]1CCN1CCCCC1,-1.48% [at 11.4 µM] (inactive),–
Cc1ccc(NC(=O)CC2CS(=O)(=O)CC2CC(=O)Nc2ccc(C)c(C)c2)cc1C (stereo not given),1.23% (inactive),–
Cc1ccc(O)c(-c2cc(C(F)(F)C(F)F)nc(-c3ccccc3)n2)c1,-15.4% (inactive),–
COc1ccc(S(=O)(=O)N2CCc3ccccc3C2)cc1OC,26.5% (inactive),–
O=C(CSc1nc2ccccc2s1)N1c2ccccc2Sc2ccccc21,3.68% (inactive),–
COCCn1c(=O)c(-c2cc(F)cc(F)c2)nc2cnc(N3CCOCC3)nc21,9.89% (inactive),–
O=C(O)[C@@H]1CCCNC1,5.9% [at 25.6 µM] (inactive),–
Cc1ncc(COP(=O)(O)O)c(C)c1O,11.2% [at 11.4 µM] (inactive),–
Cn1c([N+](=O)[O-])cnc1CN1CCN(CCO)CC1,10.5% [at 11.4 µM] (inactive),–
CCOc1ccc(NC(=O)CCNS(=O)(=O)c2ccc3c(c2)c(=O)n(C)c(=O)n3C)cc1,6.62% (inactive),–
Cc1ccc(S(=O)(=O)CC(O)CN2CCCC2=O)cc1 (stereo not given),-5.29% (inactive),–
CC[C@@]12CCCN3CCc4c(n(c5ccccc45)C(=O)C1)[C@H]32,–,20 nM (active) and 251 nM (active)

Compound,"activity, negative = inhibition",AC50
CC[C@@H](CS(=O)(=O)O)[N+](=O)[O-],2.2% [at 11.4 µM] (inactive),–
Cc1ccc(N=C/C(C(=O)C(F)(F)F)=C(\O)c2cccs2)cc1,-11% (inactive),–
CCOC(=O)c1[nH]c2cc(OC)c(OC)cc2c1NC(=O)c1nonc1C,-3.37% (inactive),–
COc1ccc(NC(=O)/C(=C\c2cc(OC)c(OC)cc2[N+](=O)[O-])NC(=O)c2ccccc2)cc1,2.06% (inactive),–
CC(C)c1ccc(OCc2ccc(C(=O)N3CCN(c4ccccn4)CC3)cc2)cc1,7.85% (inactive),–
O=C(CSc1ncccn1)Nc1ccc(S(=O)(=O)N2CCCCC2)cc1,6.83% (inactive),–
Cc1ccc(C(=O)N/N=C\c2cccn2C)cn1,23.5% (inactive),–
O=C(O)CCCc1ccc2ccccc2c1,0.631% [at 11.4 µM] (inactive),–
COc1ccc(NC(=O)N2CCCC3(CCN(C(=O)c4c(C)noc4C)CC3)C2)cc1,–,10 µM (active)
Cc1ccc(C(C)C)n1C(=O)OC(C)(C)C,0.591% [at 11.4 µM] (inactive),–
Cc1c(C(=O)Nc2ccc(OCc3ccccc3)cc2)cccc1[N+](=O)[O-],-5.06% (inactive),–
Cc1snc(SCC(=O)N/N=C(\N)COc2cccc(C(F)(F)F)c2)c1C#N,-10.3% (inactive),–
CN1CCN(C(=O)c2ccc3c(=O)n4c(nc3c2)CCCCC4)CC1,5.28% (inactive),–
c1ccc(CSc2nnc3c4ccccc4c4ccccc4c3n2)cc1,-1.49% [at 11.4 µM] (inactive),–
Cc1cccc(C(=O)NC(=S)N2CCN(C)CC2)c1,0.609% (inactive),–
CCOc1ccccc1Nc1ccc(N)cc1S(=O)(=O)O,0.246% [at 11.4 µM] (inactive),–
O=c1[nH]c(SCc2cccc([N+](=O)[O-])c2)nc2nc[nH]c12,10.7% [at 11.4 µM] (inactive),–
Cc1sc2nc(SCC(=O)C(C)(C)C)n(Cc3ccco3)c(=O)c2c1C,-6.32% (inactive),–
Nc1nc(-c2cccs2)cs1,-26.4% (inactive),–
CC(C)=CCC/C(C)=C/CO/N=C1/[C@H]2O[C@@H]2[C@@H](O)[C@H]2[C@H]1CCn1c(=O)n(-c3ccccc3)c(=O)n12,-3.53% [at 11.4 µM] (inactive),–
COc1ccc([N+](=O)[O-])cc1NC(=S)NC(NC(=O)Cc1ccc(OC)c(OC)c1)C(Cl)(Cl)Cl (stereo not given),–,0.355 µM (active)
CC(C)(C)c1ccc(NS(=O)(=O)c2ccc(N)cc2)cc1,18.9% [at 11.4 µM] (inactive),–
Nc1ccc(S(=O)(=O)NCc2nccs2)cc1,-11% [at 11.4 µM] (inactive),–
